This experiment in a line: cytotoxicity in LNCaP prostate cells – cell-based, cell event count, single point, cytotoxicity control for prostate differentiation activator project, confirmation (AID 1076).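 Note: counts scatter-gated live cells after medium removal discards detached dead cells.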 The conditions noted are these: LNCaP cell loss, flow cytometry event count, 4 d; event count; at 10 µM; stronger effect = lower value. For orientation: In flow cytometry, cells or beads pass a laser one at a time.
For `COC(=O)c1ccc2c(=O)n(Cc3ccco3)c(SCC(=O)Nc3ccc(C)c(Cl)c3)nc2c1`, the cell event count was found to be 146. For `COC(=O)c1cc(-c2ccccc2)sc1NC(=O)c1cc(C)on1`, the cell event count was 42.5. Compound `Cc1oc(-c2ccccc2F)nc1CN1CCC(C(=O)NCCC2=CCCCC2)CC1` registered a cell event count of 402. The value for `O=C(CCN1C(=O)COc2ccccc21)NCCCN1CCN(c2ccc(F)cc2)CC1` was 146; that for `O=C(NCCc1c[nH]c2ccccc12)C(F)(F)C(F)F` was 118.

Compound `Cc1ccc(Nc2cc(=O)n(C3CCCCC3)c(=O)[nH]2)cc1C` returned a cell event count of 62.5. The value for `Cc1nc(NCCNC(=O)c2ccco2)c2c(C)c(C)sc2n1` was 170; that for `CCN1C=C(Cc2cccs2)C2=C(C1)C(c1cccs1)C(C#N)=C(N)O2` (configuration not stated) was 200.

`CCOC(=O)N1CCN(C(=O)C2CCN(Cc3nc(-c4ccccc4C)oc3C)CC2)CC1` came in with a cell event count of 244. As for `CN(CCNC(=O)C1CC(=O)N(c2ccc(F)c(Cl)c2)C1)Cc1ccccc1` (configuration not stated), the figure is 202. The value for `Cc1ccc(-c2noc(CCC(=O)NCCCN3CCN(c4cccc(Cl)c4)CC3)n2)cc1` was 123; that for `Cc1ccccc1-c1nc(CN2CCC(C(=O)NCc3cccnc3)CC2)c(C)o1` was 208.

`COCCNC(=O)CC(NS(=O)(=O)c1ccc(NC(C)=O)cc1)C(C)C` (configuration not stated) registered a cell event count of 62. The value for `CCOC(=O)C1=C(C)Nc2nc(SC)nn2C1c1ccc(C(=O)OC)cc1` (configuration not stated) was 178; that for `COc1ccc(-c2cc(C(=O)NCc3ccc(Cl)cc3)no2)cc1OC` was 255; that for `Cc1ccc(Cl)cc1N1CCN(C(=O)c2cc3c(=O)n(C)c4ccccc4c3n2C)CC1` was 10.5. As for `O=C(NCCCN1CCN(c2ccc(F)cc2)CC1)c1cccc(N2CCCC2=O)c1`, the figure is 263; as for `Cc1cc(=O)n2nc(N3CCCC(C(=O)NCc4ccco4)C3)sc2n1` (configuration not stated), 102.

Compound `O=C(NCCCN1CCN(c2ccccc2F)CC1)C1CCC(=O)N1C1CCCCC1` (configuration not stated) came in with a cell event count of 282. The value for `CCn1c(=O)cc(OCC(=O)O)c2ccccc21` was 99.5. The value for `O=C1c2ccccc2C(Nc2ccc3c(c2)OCO3)N1Cc1ccc2c(c1)OCO2` (configuration not stated) was 189. As for `COc1ccc(CCNC(=O)C2CCN(Cc3nc(-c4ccccc4F)oc3C)CC2)cc1OC`, the figure is 478. Compound `CCOc1ccc(OCC)c(NC(=O)C2CCCN(S(=O)(=O)c3c(C)noc3C)C2)c1` (configuration not stated) registered a cell event count of 260. As for `O=C(NC1CCCC1)C1CCN(S(=O)(=O)c2cccc3cccnc23)CC1`, the figure is 182. As for `CCOc1ccc(C(=O)Nc2ccc(Cl)cn2)cc1Cl`, the figure is 86. The value for `Cc1oc(-c2ccc(Cl)cc2)nc1CN1CCCC(C(=O)NCc2cccnc2)C1` (configuration not stated) was 67. Take `N#CC1=C(N)OC2=C(C(=O)CCC2)C1c1ccc(OC(=O)N2CCOCC2)cc1` (configuration not stated): the cell event count was found to be 223.

For the compound `CCOc1nc(-c2ccccc2O)nc2ccccc12`, the cell event count stood at 250.

Turning to `COc1ccc(C)cc1NC(=O)CCC(=O)Nc1ccc2nc(N3CCN(C)CC3)cc(C)c2c1`, the cell event count amounted to 369. The value for `Cc1ccc(-n2c(SCC(=O)Nc3nccs3)nc3c(c2=O)SCC3)cc1` was 282; that for `CC(C)(O)c1cn(-c2nonc2N)nn1` was 106; that for `Cc1nn(Cc2ccc(F)cc2)c(C)c1NC(=O)c1cc(-c2ccc3c(c2)OCO3)on1` was 276. The value for `O=C(NCCCN1CCN(c2ccccc2F)CC1)C1CCC(=O)N1C1CCCC1` (configuration not stated) was 62; that for `Cc1oc(-c2ccccc2F)nc1CN1CCC(C(=O)NCc2cccnc2)CC1` was 364; that for `c1ccc(OCCCn2nnc(-c3cccnc3)n2)cc1` was 126. As for `CN(CC(O)COc1ccc(OCC(O)CN(C)C2CCCCC2)cc1)C1CCCCC1` (configuration not stated), the figure is 118. Compound `c1ccc(N2CCN(c3nnc(Cc4cccnc4)c4ccccc34)CC2)nc1` registered a cell event count of 434.

The values above are taken from PubChem BioAssay AID1076 (NMMLSC, 2008).
